Measured values from PubChem BioAssay (NCATS).
Values without a mark were called inactive. The call rests on the fitted dose curve; in most records, active means well fitted curve in the direction sought with a large enough effect; inconclusive means small, poorly fitted or top-dose-only effect, or another doubt; inactive means no such curve, though single readings can be large; an effect the other way counts as inactive or inconclusive. Records with an inconclusive call do not appear.

system: not listed separately; assay: qHTS Counterscreen for compound interference against the NCATS DSHEA and TCM libraries (AID 1919978); details: firefly luciferase detection reagent interference, luminescence;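 further: compounds preincubated with 1 µM D-luciferin or buffer before detection reagent; % of control where 0% means no effect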
In short: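 Compounds, titrated from 19.5 nM to 39.8 uM final, were pinned onto 1 uM D-luciferin or plain 100 mM potassium phosphate. After 15 min at room temperature, luciferin detection reagent was added for 30 min before the luminescence read.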

Row | SMILES | max response [%]
1 | COC(=O)C1=CO[C@@H](C)[C@H]2CN3CCc4c([nH]c5ccccc45)[C@@H]3C[C@H]12 | -2.56
2 | O=C(/C=C/c1ccc(O)c(O)c1)OC(Cc1ccc(O)c(O)c1)C(=O)O (stereo not given) | -4.37
3 | C=C[C@](C)(O)CCC=C(C)C | -3.94
4 | NC(Cc1c[nH]c2ccccc12)C(=O)O (stereo not given) | 1.56
5 | O=c1ccc2ccc(O)cc2o1 | 2.6
6 | COc1ccc2ccc(=O)oc2c1 | 3.31

system: not listed separately; assay: Dual reporter qHTS for agonist of Pregnane X Receptor (hPXR) against the NCATS DSHEA and TCM libraries: Fluorescence readout (AID 1920058); details: PXR dual reporter cells; series mostly up to 40 µM; activation: at the top concentration; further: 0% is about no effect
In short: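 Measures viability of the PXR reporter HepG2 line by protease-substrate fluorescence (405/540 nm), taken 1 h after CellTiter-Fluor addition. Substances are tested as concentration series over a ~24 h exposure, with rifampicin as agonist control.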

Row | SMILES | activation
7 | C=C(C)[C@H]1CC=C(C)C(=O)C1 | 4.18%
8 | O=c1cc(-c2ccc(O)cc2)oc2cc(O[C@H]3OC(CO)C(O)C(O)C3O)cc(O)c12 (stereo not given in full) | 5.28%
9 | COC(=O)C1=CO[C@@H](C)[C@H]2CN3CCc4c([nH]c5ccccc45)[C@@H]3C[C@H]12 | -45.5%
10 | O=C(/C=C/c1ccc(O)c(O)c1)OC(Cc1ccc(O)c(O)c1)C(=O)O (stereo not given) | 1.75%
11 | C=C[C@](C)(O)CCC=C(C)C | 21.9%
12 | NC(Cc1c[nH]c2ccccc12)C(=O)O (stereo not given) | -15.2%
13 | O=c1ccc2ccc(O)cc2o1 | -0.711%
14 | COc1ccc2ccc(=O)oc2c1 | 11.8% [at 68.2 µM]

biological target: Nuclear receptor subfamily 1 group I member 2 (Homo sapiens) (UniProt O75469); assay: Dual reporter qHTS for agonist of Pregnane X Receptor (hPXR) against the NCATS DSHEA and TCM libraries: Luminescence readout (AID 1920059); details: hPXR dual reporter cells, luciferase luminescence agonist; series mostly up to 40 µM; activation: at the top concentration; further: 0% is about no effect
In short: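 hPXR-LucHepG2 cells in phenol red-free DMEM with 5% charcoal-stripped FBS, 2000 cells/well, attached 5 h, then exposed 24 h at 37C to compounds; rifampicin as positive agonist control (2.8 nM–92 uM). Luciferase luminescence read.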

Chain of Nuclear receptor subfamily 1 group I member 2 (Homo sapiens) (O75469 whole entry, looked up): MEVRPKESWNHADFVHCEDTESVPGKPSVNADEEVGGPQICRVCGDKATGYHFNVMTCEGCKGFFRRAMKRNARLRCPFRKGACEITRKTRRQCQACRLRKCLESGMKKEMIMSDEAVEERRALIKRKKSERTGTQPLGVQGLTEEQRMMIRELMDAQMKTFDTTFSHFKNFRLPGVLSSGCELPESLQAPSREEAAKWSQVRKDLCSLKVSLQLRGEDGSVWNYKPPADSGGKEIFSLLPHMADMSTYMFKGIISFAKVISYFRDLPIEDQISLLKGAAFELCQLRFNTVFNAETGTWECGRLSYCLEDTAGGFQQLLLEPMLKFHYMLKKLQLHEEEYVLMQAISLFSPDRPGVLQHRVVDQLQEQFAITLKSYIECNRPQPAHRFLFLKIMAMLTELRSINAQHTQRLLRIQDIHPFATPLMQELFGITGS

Row | SMILES | activation
15 | C=C(C)[C@H]1CC=C(C)C(=O)C1 | -9.22%
16 | O=c1cc(-c2ccc(O)cc2)oc2cc(O[C@H]3OC(CO)C(O)C(O)C3O)cc(O)c12 (stereo not given in full) | 4.75%
17 | O=C(/C=C/c1ccc(O)c(O)c1)OC(Cc1ccc(O)c(O)c1)C(=O)O (stereo not given) | 2.09%
18 | NC(Cc1c[nH]c2ccccc12)C(=O)O (stereo not given) | 12.3%
19 | O=c1ccc2ccc(O)cc2o1 | 3.24%
20 | COc1ccc2ccc(=O)oc2c1 | -9.08% [at 68.2 µM]

biological target: Nuclear receptor subfamily 1 group I member 2 (Homo sapiens) (UniProt O75469); assay: Dual reporter qHTS for antagonist of Pregnane X Receptor (hPXR) against the NCATS DSHEA and TCM libraries: Luminescence Readout (AID 1920060); details: hPXR dual reporter cells, luciferase luminescence, antagonist mode; series mostly up to 40 µM; activity change, negative = inhibition: at the top concentration;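 further: HepG2 cells carrying hPXR luciferase reporter stimulated with rifampicin at 2 µM; 0% is about no effect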
Description: Assay Development and Screening Technology Laboratory (ADST)
National Center for Advancing Translational Sciences (NCATS), Rockville, MD
National Institute of Health (NIH), Bethesda, Maryland
Dietary Supplements and Natural Products have minor oversight of their safety and efficacy. We assembled a collection of Dietary Supplements and Natural Products (DSNP) as well as Traditional Chinese Medicinal (TCM) Plant extracts, which were screened against an in vitro panel of assays, including a liver cytochrome p450 enzyme panel, CAR/PXR signaling pathways, and P-gp transporter assays, to assess their activity. This pipeline facilitated the interrogation of Natural Product-Drug Interaction (NaPDI) through prominent metabolizing pathways. In addition, we compared the activity profiles of the DSNP/TCM substances with those of an approved drug collection. Many of the approved drugs have well-annotated mechanisms of action (MOA) while the MOAs for most of the DSNP and TCM samples remain unknown. Based on the premise that compounds with similar activity profiles tend to share similar targets or MOA, we clustered the library activity profiles to identify overlap with the NCATS Pharmaceutical Collection to predict the MOAs of the DSNP/TCM substances. Overall, we highlight four significant bioactivity profiles (measured by p-values) as examples of this prediction. To assess broad cytotoxicity, we employed screening against a HepG2 cell line. In addition, transporter-mediated drug interactions are utilized in the characterization of DDIs using a P-glycoprotein (P-gp) assays. To profile potential P-gp activity, a differential cell viability was measured against two cell lines: a parental KB-3-1 human cervical adenocarcinoma cell line and the drug-resistant subline KB-8-5-11 that overexpresses P-gp.
To this end, we profiled both collections for potential CAR and/or PXR activity, employing a previously published 1536-well qHTS assay.
[1] Lee TD, et al. A High-Throughput Screen of a Library of Therapeutics Identifies Cytotoxic Substrates of P-glycoprotein. Mol Pharmacol. Nov 2019;96(5):629-640. doi:10.1124/mol.119.115964
For PXR luciferase reporter gene assays, we used hPXR-LucHepG2cells provided by Dr. Taosheng Chen (Department of Chemical Biology and Therapeutics, St. Jude Children's Research Hospital). Cells were cultured in EMEM supplemented with 10% fetal bovine serum, 100U/mL penicillin and 100ug/mL streptomycin, and 500ug/mL of geneticin.
PROTOCOL TABLE (as described by Inglese J, Shamu CE and Guy RK. 2007)
SEQUENCE No. (e.g., 1, 2, 3, etc.); PARAMETER (e.g., Cells, Incubation, Reagent, etc.); VALUE; DESCRIPTION.
1; Cells; 5 uL; hPXR-LucHepG2; white solid-bottom Greiner plate.
2; Incubation; 5h; 37C, 95% humidity, 5% CO2
3; Compounds and control; 23 nL; Kalypsis pintool (Wako USA).
4; Reagent; 1uL; rifampicin (RIF) in the antagonist mode.
6; Reagent; 1 uL; CellTiter-Fluor detection reagent.
7; Incubation; 1 hr; 37C, 5% CO2.
8; Read; Fluorescence; ViewLux plate reader.
9; Reagent; 4 uL; ONE-Glo Luciferase detection reagent.
10; Incubation; 30 min; room temperature.
11; Read; Luminescence; ViewLux plate reader.
NOTES (numbers refer to Sequence numbers above)
1. Briefly, 5uL of hPXR-LucHepG2 cells in phenol red-free DMEM containing 5% charcoal-stripped FBS, 1 mM sodium pyruvate (Invitrogen), 2 mM L-glutamine (Invitrogen), and 100 U/mL penicillin and 100ug/mL streptomycin were dispensed using a BioRAPTR FRD at 4 x 10^5cells/mL (2000cells/well) in tissue culture-treated 1536-well white assay plates (GreinerBio-One).
2. Plates were incubated for 5h at 37C, 95% humidity, and 5% CO2 to allow for cell attachment.
3. Compounds (final concentration for most substances ranged from 15.6 nM to 45.9uM), positive SPA70 (final concentration range of 2.8 nM to 92uM for the antagonist mode), and cytotoxicity control tetraoctyl ammonium bromide (final concentration of 92uM) were transferred (23 nL) via pintool (Wako Automation).
4-5. […]

Row | SMILES | activity change, negative = inhibition
21 | C=C(C)[C@H]1CC=C(C)C(=O)C1 | -5.6%
22 | O=c1cc(-c2ccc(O)cc2)oc2cc(O[C@H]3OC(CO)C(O)C(O)C3O)cc(O)c12 (stereo not given in full) | 31.9%
23 | COC(=O)C1=CO[C@@H](C)[C@H]2CN3CCc4c([nH]c5ccccc45)[C@@H]3C[C@H]12 | 97.5%
24 | C=C[C@](C)(O)CCC=C(C)C | 17.3%
25 | NC(Cc1c[nH]c2ccccc12)C(=O)O (stereo not given) | -11.6%
26 | O=c1ccc2ccc(O)cc2o1 | 33%
27 | COc1ccc2ccc(=O)oc2c1 | -20.9% [at 68.2 µM]

system: not listed separately; assay: Dual reporter qHTS for antagonist of Pregnane X Receptor (hPXR) against the NCATS DSHEA and TCM libraries: Fluorescence Readout (AID 1920061); details: PXR dual reporter cells, antagonist mode; series mostly up to 40 µM; activity change, negative = inhibition: at the top concentration; further: 0% is about no effect
In short: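 HepG2 hPXR-Luc, 2000 cells/well, charcoal-stripped FBS medium; 5 h attach; RIF 2 uM final; 24 h 37C/5% CO2; CellTiter-Fluor 1 h, fluor 405/540; ONE-Glo 30 min RT, lum.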

Row | SMILES | activity change, negative = inhibition
28 | C=C(C)[C@H]1CC=C(C)C(=O)C1 | 3.54%
29 | O=c1cc(-c2ccc(O)cc2)oc2cc(O[C@H]3OC(CO)C(O)C(O)C3O)cc(O)c12 (stereo not given in full) | 9.15%
30 | COC(=O)C1=CO[C@@H](C)[C@H]2CN3CCc4c([nH]c5ccccc45)[C@@H]3C[C@H]12 | 54.9%
31 | O=C(/C=C/c1ccc(O)c(O)c1)OC(Cc1ccc(O)c(O)c1)C(=O)O (stereo not given) | 1.43%
32 | C=C[C@](C)(O)CCC=C(C)C | 11.1%
33 | NC(Cc1c[nH]c2ccccc12)C(=O)O (stereo not given) | -3.24%
34 | O=c1ccc2ccc(O)cc2o1 | 14.2%
35 | COc1ccc2ccc(=O)oc2c1 | 14% [at 68.2 µM]
